From PubChem BioAssay AID1159580 (chemical genetic matrix, 2015)
“And” between values parts separate entries of the source, which are not always exact repeats. Equal values may be shown once. Screen size: about 5,500 compounds; about 2,000 (36%) were called active. Not shown: some 18% with an inconclusive outcome. Cut-off read from the data, not from the text of the source: active = normalized growth mostly below about 0.91 (no sharp cut-off); inconclusive = no clear call, values can overlap the other calls; inactive = mostly above about 0.92. This is one part of the list.

Test: chemical genetic growth profiling, strain panel (AID 1159580);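 note: tested at 20 µM; growth read once vehicle control cultures reached saturation at 30 °C; 1 = growth at the plate median or of vehicle wells; lower values mean less growth of the strain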
Details: S. cerevisiae deletion strains, growth OD

Measured: normalized growth

CC(C)C(C)/C=C/C(C)C1CCC2C3=CC=C4CC(O)CCC4(C)C3CCC21C (configuration not stated)
active: locus YAL026C, strain drs2, hits give low values 0.856 | locus YBR009C, strain hhf1, hits give low values 0.893 | locus YBR021W, strain FUR4, hits give low values 0.814 | locus YDL134C, strain PPH21, hits give low values 0.86 | locus YDR137W, strain rgp1, hits give low values 0.819 | locus YDR162C, strain NBP2, hits give low values 0.732 | locus YDR392W, strain spt3, hits give low values 0.635 | locus YDR502C, strain sam2, hits give low values 0.917 | locus YGL078C, strain dbp3, hits give low values 0.908 | locus YGL248W, strain PDE1, hits give low values 0.862 | locus YGL253W, strain hxk2, hits give low values 0.861 | locus YJL095W, strain BCK1 (second series), hits give low values 0.898 | locus YJL164C, strain tpk1, hits give low values 0.905 | locus YJL166W, strain qcr8, hits give low values 0.86 | locus YLR262C, strain YPT6 (second series), hits give low values 0.727 | locus YLR330W, strain CHS5, hits give low values 0.844 | locus YLR418C, strain cdc73, hits give low values 0.666 | locus YNL071W, strain lat1, hits give low values 0.773 | locus YNL307C, strain MCK1, hits give low values 0.774 | locus YOR270C, strain vph1, hits give low values 0.681 | locus YPR163C, strain tif3, hits give low values 0.828
inactive: locus YAL013W, strain DEP1, hits give low values 0.935 | locus YAL021C, strain ccr4, hits give low values 1 | locus YAL030W, strain snc1, hits give low values 0.995 | locus YBL061C, strain skt5, hits give low values 0.996 | locus YBR023C, strain chs3, hits give low values 0.992 | locus YBR171W, strain sec66, hits give low values 1.01 | locus YBR229C, strain ROT2, hits give low values 1.01 | locus YBR231C, strain swc5, hits give low values 1 | locus YBR279W, strain paf1, hits give low values 1 | locus YCL011C, strain gbp2, hits give low values 0.974 | locus YCL016C, strain dcc1, hits give low values 1.01 | locus YCL029C, strain bik1, hits give low values 0.996 | locus YCL061C, strain MRC1, hits give low values 1.01 | locus YCL069W, strain vba3, hits give low values 1.01 | locus YCR088W, strain abp1, hits give low values 1.01 | locus YDL005C, strain med2, hits give low values 0.996 | locus YDL035C, strain GPR1, hits give low values 0.943 | locus YDL040C, strain nat1, hits give low values 1.01 | locus YDL074C, strain BRE1, hits give low values 0.848 | locus YDL101C, strain DUN1, hits give low values 0.965 | locus YDL185W, strain tfp1, hits give low values 1.01 | locus YDL192W, strain arf1, hits give low values 0.959 | locus YDR001C, strain nth1, hits give low values 1.01 | locus YDR069C, strain doa4, hits give low values 0.957 | locus YDR101C, strain arx1, hits give low values 1.02 | locus YDR159W, strain sac3, hits give low values 0.935 | locus YDR195W, strain ref2 1.08 | locus YDR297W, strain sur2, hits give low values 0.993 | locus YDR318W, strain mcm21, hits give low values 0.958 | locus YDR334W, strain swr1, hits give low values 1.01 | locus YDR335W, strain msn5, hits give low values 0.958 | locus YDR388W, hits give low values 1 | locus YEL003W, strain gim4, hits give low values 0.986 | locus YEL037C, strain rad23, hits give low values 0.989 | locus YEL061C, strain CIN8 (second series), hits give low values 1 | locus YER015W, strain faa2, hits give low values 1.01 | locus YER016W, strain bim1, hits give low values 0.987 | locus YER110C, hits give low values 0.996 | locus YER111C, strain swi4, hits give low values 0.982 | locus YER155C, strain BEM2 (second series), hits give low values 0.968 | locus YER155C, strain BEM2, hits give low values 0.975 | locus YER167W, strain BCK2, hits give low values 1.01 | locus YFR010W, strain ubp6, hits give low values 0.992 | locus YGL086W, strain mad1, hits give low values 0.962 | locus YGL167C, strain pmr1, hits give low values 0.998 | locus YGL173C, strain kem1, hits give low values 0.99 | locus YGL227W, strain vid30, hits give low values 0.995 | locus YGL240W, strain doc1, hits give low values 0.928 | locus YGR135W, strain pre9, hits give low values 0.928 | locus YGR229C, strain SMI1, hits give low values 0.831 | locus YGR252W, strain gcn5, hits give low values 0.798 | locus YHR013C, strain ard1, hits give low values 0.972 | locus YHR027C, strain rpn1, hits give low values 0.999 | locus YHR030C, strain SLT2, hits give low values 0.964 and 1.01 | locus YHR079C, strain IRE1 (second series), hits give low values 0.998 | locus YHR079C, strain IRE1, hits give low values 1.01 | locus YHR094C, strain hxt1, hits give low values 1.01 | locus YHR129C, strain ARP1, hits give low values 0.962 | locus YHR142W, strain chs7, hits give low values 0.884 | locus YHR200W, strain rpn10, hits give low values 0.994 | locus YIL066C, strain RNR3, hits give low values 0.97 | locus YIL073C, strain SPO22, hits give low values 0.863 | locus YIL125W, strain kgd1, hits give low values 1.03 | locus YIR030C, strain dcg1, hits give low values 1.01 | locus YJL092W, strain hpr5, hits give low values 1.01 | locus YJL095W, strain BCK1, hits give low values 0.835 and 1.02 | locus YJL115W, strain asf1, hits give low values 1.01 | locus YJL129C, strain trk1, hits give low values 0.978 | locus YJL134W, strain LCB3, hits give low values 1.01 | locus YJL154C, strain vps35, hits give low values 1.01 | locus YJL168C, strain set2, hits give low values 1.02 | locus YJL187C, strain SWE1 (second series), hits give low values 0.936 | locus YJL187C, strain SWE1, hits give low values 0.989 | locus YJR043C, strain POL32, hits give low values 1.03 | locus YJR066W, strain TOR1, hits give low values 0.921 | locus YJR075W, strain HOC1, hits give low values 0.978 | locus YKL009W, strain mrt4, hits give low values 0.926 | locus YKL068W, hits give low values 1.01 | locus YKL085W, strain MDH1 (second series), hits give low values 1 | locus YKL085W, strain MDH1, hits give low values 1 | locus YKL160W, strain elf1, hits give low values 0.989 | locus YKR001C, strain vps1, hits give low values 0.9 | locus YKR026C, strain gcn3, hits give low values 0.99 | locus YKR091W, strain srl3, hits give low values 0.998 | locus YLL001W, strain dnm1, hits give low values 0.96 | locus YLL026W, hits give low values 0.984 | locus YLL041C, strain sdh2, hits give low values 1.01 | locus YLR027C, strain aat2, hits give low values 0.972 | locus YLR039C, strain RIC1, hits give low values 0.806 | locus YLR058C, strain SHM2, hits give low values 0.946 | locus YLR102C, strain apc9, hits give low values 1.02 | locus YLR113W, strain HOG1, hits give low values 1 | locus YLR221C, strain rsa3, hits give low values 0.938 | locus YLR258W, strain gsy2, hits give low values 0.959 | locus YLR262C, strain YPT6, hits give low values 0.801 | locus YLR268W, strain sec22, hits give low values 0.968 | locus YLR320W, strain mms22, hits give low values 0.929 | locus YLR342W, strain FKS1, hits give low values 0.997 | locus YLR357W, strain rsc2, hits give low values 1.01 | locus YLR370C, strain arc18, hits give low values 0.989 | locus YLR371W, strain rom2, hits give low values 1.05 | locus YLR384C, strain iki3, hits give low values 0.988 | locus YML016C, strain PPZ1, hits give low values 0.973 | locus YML032C, strain rad52, hits give low values 0.973 | locus YML120C, strain ndi1, hits give low values 0.985 | locus YML124C, strain tub3, hits give low values 1 | locus YMR058W, strain fet3, hits give low values 0.956 | locus YMR078C, strain ctf18, hits give low values 1 | locus YMR125W, strain sto1, hits give low values 1.01 | locus YMR205C, strain PFK2, hits give low values 0.937 | locus YMR223W, strain ubp8, hits give low values 0.941 | locus YMR231W, strain pep5, hits give low values 0.998 | locus YMR307W, strain GAS1, hits give low values 0.797 | locus YNL067W, strain RPL9B, hits give low values 0.924 | locus YNL128W, strain TEP1, hits give low values 0.994 | locus YNL153C, strain GIM3, hits give low values 0.966 | locus YNL183C, strain NPR1, hits give low values 0.951 | locus YNL209W, strain ssb2, hits give low values 1 | locus YNL233W, strain BNI4, hits give low values 0.887 | locus YNL248C, strain rpa49, hits give low values 0.939 | locus YNL250W, strain rad50, hits give low values 0.952 | locus YNL271C, strain bni1, hits give low values 0.979 | locus YNL298W, strain CLA4, hits give low values 0.977 | locus YNL322C, strain KRE1 (second series), hits give low values 0.996 | locus YNR049C, strain mso1, hits give low values 0.998 | locus YNR052C, strain pop2, hits give low values 0.952 | locus YOL012C, strain htz1 1.19 | locus YOL147C, strain pex11, hits give low values 0.996 | locus YOR001W, strain rrp6, hits give low values 0.996 | locus YOR061W, strain CKA2, hits give low values 0.933 | locus YOR069W, strain VPS5, hits give low values 0.98 | locus YOR070C, strain gyp1, hits give low values 0.976 | locus YOR080W, strain dia2, hits give low values 1.02 | locus YOR083W, strain WHI5, hits give low values 0.991 | locus YOR106W, strain vam3, hits give low values 0.889 | locus YOR136W, strain idh2, hits give low values 0.962 | locus YOR144C, strain elg1, hits give low values 1 | locus YOR184W, strain ser1, hits give low values 0.952 | locus YOR231W, strain MKK1, hits give low values 0.995 | locus YOR265W, strain rbl2, hits give low values 1.01 | locus YOR290C, strain snf2, hits give low values 0.929 | locus YOR316C, strain cot1, hits give low values 1 | locus YPL051W, strain arl3, hits give low values 0.995 | locus YPL078C, strain atp4, hits give low values 0.957 | locus YPL106C, strain sse1, hits give low values 1.12 | locus YPL240C, strain hsp82, hits give low values 1.01 | locus YPL256C, strain CLN2, hits give low values 1.02 | locus YPR119W, strain clb2, hits give low values 1.02 | locus YPR141C, strain kar3, hits give low values 1.01 | locus YPR167C, strain met16, hits give low values 0.956 | strain wtn01, hits give low values 0.969
